Results filed as inconclusive are left out. Calls of active or inactive are those of the source. The call rests on the fitted dose curve; in most records, active means well fitted cell-killing curve with a large enough effect; inconclusive means small, poorly fitted or top-dose-only effect, or effect the other way; inactive means flat fitted curve, though single readings scatter.
What was measured:
Assay in all cases: Primary qHTS to identify gynecologic anti-cancer compounds using libraries of approved drugs and bioactive compounds (AID 1345084); further: nearly all actives have a fitted effect of over 55% in size
Conditions in all cases: Gynecologic cancer cell panel viability, ATPlite luminescence, 48 h; series mostly up to 57.5 µM
SKOV3 = system: SKOV3
Procedure, shortened: (§1)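 Cell viability after 48 h drug treatment, ATPlite luminescence readout; five doses.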

Tov-21-G = system: Tov-21-G
Procedure, shortened: as §1

Tov112D = system: Tov112D
Procedure, shortened: as §1
On the % scale 0 is the no-effect control and ±100 the full control effect.

C/C=C1\[C@H](O[C@@H]2O[C@H](CO)[C@@H](O)[C@H](O)[C@H]2O)OC=C(C(=O)O)[C@H]1CC(=O)OCCc1ccc(O)cc1
inactive: Potency (SKOV3) | Potency (Tov-21-G) | Potency (Tov112D)

Oc1ccccc1-c1cc(-c2ccccc2F)[nH]n1
inactive: Potency (SKOV3) | Potency (Tov-21-G) | Potency (Tov112D)

COc1c(C)c(OCC=C(C)C)cc2c1CNC2=O
inactive: Potency (SKOV3) | Potency (Tov-21-G) | Potency (Tov112D)

CC1(C)CC[C@]2(C(=O)O[C@@H]3O[C@H](CO[C@@H]4O[C@H](CO)[C@@H](O)[C@H](O)[C@H]4O)[C@@H](O)[C@H](O[C@@H]4O[C@H](CO)[C@@H](O)[C@H](O)[C@H]4O)[C@H]3O)CC[C@]3(C)C(=CCC4[C@@]5(C)CC[C@H](O[C@@H]6OC[C@@H](O)[C@H](O)[C@H]6O)[C@@](C)(C(=O)O)C5CC[C@]43C)[C@@H]2C1 (stereo partly specified)
inactive: activity change, negative = cytotoxicity (SKOV3) 10.7% [at 11.6 µM] | activity change, negative = cytotoxicity (Tov-21-G) 10.6% [at 11.6 µM] | activity change, negative = cytotoxicity (Tov112D) 3.57% [at 11.6 µM]

CC(=O)OC[C@]12[C@@H](OC(=O)c3ccoc3)C[C@@H]3[C@@H](OC(C)=O)[C@]1(OC3(C)C)[C@@](C)(O)C[C@H](OC(=O)c1ccoc1)[C@@H]2OC(=O)c1ccoc1
inactive: Potency (SKOV3) | Potency (Tov-21-G) | Potency (Tov112D)

COC(=O)C1=CO[C@@H](O[C@@H]2O[C@H](CO)[C@@H](O)[C@H](O)[C@H]2O)[C@@H]2[C@@H](C(=O)O)CC[C@H]12
inactive: Potency (SKOV3) | Potency (Tov-21-G) | Potency (Tov112D)

C/C(=C\CC[C@H](CO)[C@@H]1CC[C@]2(C)C3=C(CC[C@@]12C)[C@@]1(C)CCC(=O)C(C)(C)C1CC3)C(=O)O (stereo partly specified)
inactive: Potency (SKOV3) | Potency (Tov-21-G) | Potency (Tov112D)

CC1=C2CC3C(CCC3(C)O)C(C)(O)CC2OC1=O (stereo unspecified)
inactive: Potency (SKOV3) | Potency (Tov-21-G) | Potency (Tov112D)

Oc1ccc2c(-c3c(-c4ccccn4)nn4c3CCC4)ccnc2c1
inactive: Potency (SKOV3) | Potency (Tov-21-G) | Potency (Tov112D)

COc1cc(/C=C/C(=O)OC[C@H]2O[C@@H](OC3CC(C)=C(C(=O)O)C(C)(C)C3)[C@H](O)[C@@H](O)[C@@H]2O)cc(OC)c1O (stereo partly specified)
inactive: Potency (SKOV3) | Potency (Tov-21-G) | Potency (Tov112D)

COc1cccc(C)c1C(=O)O[C@@H]1C[C@H](O[C@H]2[C@H](O)C[C@H](O[C@@H]3CCC[C@H]4[C@H]3C=C[C@@H]3CCCC/C=C/[C@H]5C=C(C(=O)O)[C@@H](C)C[C@@]56OC(=O)C(=C6O)OC(=O)[C@@]34C)O[C@@H]2C)O[C@H](C)[C@H]1O
inactive: activity change, negative = cytotoxicity (SKOV3) 18.8% [at 11.6 µM] | activity change, negative = cytotoxicity (Tov-21-G) 11.1% [at 11.6 µM] | activity change, negative = cytotoxicity (Tov112D) -1.83% [at 11.6 µM]

CC1=C2C[C@@]3(C)[C@@H](CCC[C@@H]3C)C[C@@]2(O)OC1=O
inactive: Potency (SKOV3) | Potency (Tov-21-G) | Potency (Tov112D)

O=C(O[C@@H]1O[C@H](CO)[C@@H](O)[C@H](O)[C@H]1O)c1ccccc1
inactive: Potency (SKOV3) | Potency (Tov-21-G) | Potency (Tov112D)

NC(=O)[C@H](Cc1ccccc1)NC(=O)[C@H](CCCN=C(N)N)NC(=O)C12CC3CC(CC(C3)C1)C2
inactive: activity change, negative = cytotoxicity (SKOV3) 6.06% [at 11.6 µM] | activity change, negative = cytotoxicity (Tov-21-G) 4.32% [at 11.6 µM] | activity change, negative = cytotoxicity (Tov112D) -1.65% [at 11.6 µM]

C[C@@H]1O[C@@H](O[C@H]2[C@H](O)[C@@H](O[C@@H]3O[C@H](CO)[C@H](O)[C@H](O)[C@H]3O)[C@H](O[C@H]3CC[C@@]4(C)C(CC[C@]5(C)C4CC=C4[C@@H]6CC(C)(C)CC[C@]6(C(=O)O[C@@H]6O[C@H](CO)[C@@H](O)[C@H](O)[C@H]6O)CC[C@]45C)C3(C)C)O[C@@H]2C(=O)O)[C@H](O)[C@H](O)[C@H]1O (stereo partly specified)
inactive: activity change, negative = cytotoxicity (SKOV3) -3.61% [at 11.6 µM] | activity change, negative = cytotoxicity (Tov-21-G) 8.52% [at 11.6 µM] | activity change, negative = cytotoxicity (Tov112D) 3% [at 11.6 µM]

CC1(C)CC[C@]2(C(=O)O[C@@H]3O[C@H](CO)[C@@H](O)[C@H](O)[C@H]3O)CC[C@]3(C)C(=CCC4[C@@]5(C)C[C@@H](O)[C@H](O)[C@@](C)(CO)C5[C@H](O)C[C@]43C)C2C1 (stereo partly specified)
inactive: Potency (SKOV3) | Potency (Tov-21-G) | Potency (Tov112D)

CC1(C)CC[C@]2(C(=O)O[C@@H]3O[C@H](CO)[C@@H](O)[C@H](O)[C@H]3O)CC[C@]3(C)C(=CCC4[C@@]5(C)C[C@H](O)[C@H](O[C@@H]6OC[C@@H](O)[C@H](O)[C@H]6O)[C@@](C)(CO)C5CC[C@]43C)C2C1 (stereo partly specified)
inactive: activity change, negative = cytotoxicity (SKOV3) 21.5% [at 11.6 µM] | activity change, negative = cytotoxicity (Tov-21-G) -9.27% [at 11.6 µM] | activity change, negative = cytotoxicity (Tov112D) 3.56% [at 11.6 µM]

Source: PubChem BioAssay (NCATS)
